Data reported in PubChem BioAssay.

System: not listed separately
Assay: mitochondrial membrane potential change in A549 cells, profiling panel, cell-based, JC-1 fluorescence, basal, 24 h, 100 nL (AID 1138);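 also: A549 lung adenocarcinoma cells under basal conditions with no added stimulus; test concentration not given here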
Settings: higher = more signal

| Structure (SMILES) | z-score |
| --- | --- |
| C=CCC(OC(C)=O)[C@@H]1[C@@H](N(Cc2ccc(-c3cccc(C(F)(F)F)c3)o2)C(=O)c2ccc(-c3ccccc3)cc2)c2cc(OCCCO)ccc2N1C(=O)c1ccc2ccccc2c1 (stereo partly specified) | 0.413 |
| Cc1ccc(S[C@]2(C(=O)NCCCN(C)C)CC(=O)N(Cc3ccccc3C(F)(F)F)[C@@H]2c2ccc(CO)cc2I)cc1 | 0.281 |
| CN(C)CCCC[C@@H]1NC(=O)[C@H]2C[C@@H](C(=O)O)[C@@H](c3ccc(O)cc3)N2C1=O | -0.447 |
| COCCOC(=O)N1C(=O)[C@@]2(c3cc(C#CCCO)ccc31)[C@H](c1ccc(OCCO)cc1)N1[C@H](c3ccccc3)[C@H](c3ccccc3)OC(=O)[C@H]1[C@@H]2C(=O)N1CCCCCCC1 | -0.901 |
| CCN(CC)c1ccc(N2CC=CC34O[C@@H]5C=CCCOC(=O)C5[C@H]3C(=O)N(C(C)CO)[C@@H]4C2=O)cc1 (stereo partly specified) | 0.337 |
| CC(C)=CCCC(C)=CC(O)C1C=CC2C(=O)NC(=O)C2N1Nc1ccc(Cl)cc1Cl (stereo unspecified) | -0.974 |
| COC(=O)[C@@]1(Cc2ccc(F)cc2)[C@H]2c3cc(C(=O)N(C)C)n(CCc4ccc(O)c(O)c4)c3C[C@H]2CN1C(=O)c1ccccc1 | 0.987 |
| N#Cc1ccc(-c2cccc(=O)o2)cc1 | -0.119 |
| COC(=O)[C@@]1(Cc2ccccc2)[C@H]2c3cc(C(=O)N(C)C)n(CCO)c3C[C@H]2CN1C(=O)c1ccccc1 | 0.628 |
| C=CCOC(=O)[C@H]1[C@@H]2C(=O)O[C@@H](c3ccccc3)[C@@H](c3ccccc3)N2[C@@H](c2ccc(OCCOC(=O)[C@@H]3C[C@@H]4C(=O)N[C@@H](CCCC[N+](C)(C)C)C(=O)N4[C@@H]3c3ccc(O)cc3)cc2)[C@]12C(=O)Nc1ccc(I)cc12 | -1.77 |

System: Lefty1
Assay: Lefty1 binders on small-molecule microarrays, primary screen, biochemical, small-molecule microarray, 635/667 nm fluorescence (AID 1139)
Settings: small-molecule microarray binding, fluorescence 635/667; higher = more signal

| Structure (SMILES) | composite z-score |
| --- | --- |
| CCOC(=O)C[C@H]1[C@H](OC(=O)Cc2ccc3c(c2)OCO3)[C@@H](NC(=O)Cc2ccc(OC)cc2)c2cc(OCCCO)ccc2N1C(=O)Cc1ccc(OC)cc1 | 0.0681 |
| COC(=O)[C@@]1(Cc2ccccc2)[C@H]2c3cc(C(=O)N4CCCC4)n(Cc4ccc(OC)c(OC)c4)c3C[C@H]2CN1C(=O)c1ccccc1 | -0.115 |
| [N-]=[N+]=Nc1ccccc1C[C@]1(C(=O)N2CCOCC2)N=C(c2ccc(OCCCO)cc2)O[C@H]1c1ccccc1N=[N+]=[N-] | 1.41 |
| CC(C)(C)N1CC=CC23O[C@@H]4/C=C\CCCOC(=O)C4[C@H]2C(=O)N(CCCO)[C@@H]3C1=O (stereo partly specified) | -0.538 |
| COc1ccc(CCNC(=O)[C@@H]2c3ccccc3C(=O)N(Cc3ccccc3OC)[C@H]2c2ccc(CO)cc2)cc1 | 0.0605 |
| NC(=O)NCC#Cc1ccc2c(c1)[C@]1(C(=O)N2)[C@H](c2ccc(OCCO)cc2)N2[C@H](c3ccccc3)[C@H](c3ccccc3)OC(=O)[C@H]2[C@@H]1C(=O)O | -0.601 |
| COc1ccc(C(=O)Nc2ccc3c(c2)[C@@]2(O[C@H](CCO)[C@@H]([Si](C)(C)c4ccc(OC)cc4)[C@@H]2C)C(=O)N3Cc2ccccc2)cc1 | 0.792 |
| COC(=O)C1=CC(CCCO)=CC(c2cccs2)N(Cc2cc3c(cc2Br)OCO3)C=C1C(=O)OC (stereo unspecified) | 0.273 |
| O=C1O[C@H](c2ccccc2)[C@H](c2ccccc2)N2[C@H]1[C@@H](C(=O)O)[C@]1(C(=O)Nc3ccc(C#CCCO)cc31)[C@H]2c1ccc(OCCO)cc1 | 0.0897 |
| CCOC(=O)C[C@H]1[C@H](OC(=O)Cc2ccc3c(c2)OCO3)[C@@H](NC(=O)c2ccc3ccccc3n2)c2cc(OCCCO)ccc2N1C(=O)Cc1ccc(OC)cc1 | 0.577 |
| O=C(NC1CC1)[C@@H]1c2ccccc2C(=O)N(Cc2cc(C(F)(F)F)cc(C(F)(F)F)c2)[C@H]1c1ccc(CO)cc1 | -0.291 |
| C=C(/C(=C/C[C@@H](OC(C)=O)c1cccc(OCCO)c1)c1cnc2ccccc2c1)C(C)C | 1.55 |
| O=C1C2C=CC(C(O)c3cccs3)N(Nc3ccc([N+](=O)[O-])cc3)C2C(=O)N1c1ccccc1 (stereo unspecified) | -0.457 |
| C[N+](C)(C)CCCC[C@@H]1NC(=O)[C@H]2C[C@@H](C(=O)NCCCCCNC(=O)CS)[C@@H](c3cccc(OCCO)c3)N2C1=O | -0.383 |
| COCCOC(=O)N1C(=O)[C@@]2(c3cc(C#CCC(C(=O)OC)C(=O)OC)ccc31)[C@H](c1ccc(O)cc1)N1[C@H](c3ccccc3)[C@H](c3ccccc3)OC(=O)[C@H]1[C@@H]2C(=O)Nc1nc2ccccc2s1 | 1.44 |
| COC(=O)[C@@]1(Cc2ccc(OC)cc2)[C@H]2c3cc(C(=O)N4CCCC4)n(Cc4c(CO)[nH]cc(C)c4=O)c3C[C@H]2CN1C(=O)c1ccccc1 | -0.116 |
